# ± gives the standard deviation of the averaged measurements.
# Tests used:
# DLD1 [1] = assay: cell viability (CellTiter-Glo) relative to plate median (fraction of plate median); higher = more viable cells; details: 10 µM, treatment time 24 h
# In short: (§1)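 Colorectal cancer cell lines stably transduced with lentiviral TCF/Wnt firefly luciferase reporters (7TFP or TCF4/Wnt) were seeded in 384-well plates. 24 h later they received kinase inhibitor library compounds at a final 10 µM for 24 h. Parallel plates were read for firefly luciferase or CellTiterGlo luminescence on a Tecan F500 reader. Each well's signal was normalised to the plate median (webcellHTS2, additive, no log transformation), and the mean of two independent replicates is reported.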
# HCT116 [2] = assay: as above; details: 10 µM; treatment time 24 h; reporter: TCF4/Wnt
# In short: as §1
# SW480 [3] = assay: as above; details: 10 µM; treatment time 24 h; reporter: 7TFP
# In short: as §1
# DLD1 [4] = assay: TCF/Wnt firefly luciferase reporter signal relative to plate median (fraction of plate median); higher = higher Wnt reporter signal; details: 10 µM, treatment time 24 h
# In short: as §1
# HCT116 [5] = assay: as above; details: 10 µM; treatment time 24 h; reporter: TCF4/Wnt
# In short: as §1
# SW480 [6] = assay: as above; details: 10 µM; treatment time 24 h; reporter: 7TFP
# In short: as §1
Structure (SMILES),cell viability (DLD1 [1]; reporter: 7TFP),cell viability (DLD1 [1]; reporter: TCF4/Wnt),cell viability (HCT116 [2]),cell viability (SW480 [3]),TCF/Wnt firefly luciferase reporter signal (DLD1 [4]; reporter: 7TFP),TCF/Wnt firefly luciferase reporter signal (DLD1 [4]; reporter: TCF4/Wnt),TCF/Wnt firefly luciferase reporter signal (HCT116 [5]),TCF/Wnt firefly luciferase reporter signal (SW480 [6])
CN(C)CCOc1ccc(-c2nc(-c3ccncc3)c(-c3ccc4c(c3)CC/C4=N\O)[nH]2)cc1,1.04 ± 0.071,1.14 ± 0.064,1.2 ± 0.11,1.11 ± 0.071,1.3 ± 0.092,1.28 ± 0.042,1.19 ± 0.24,1.27 ± 0.33
c1cncc(CN2CCC(n3ncc4c(N5CCOCC5)nc(-c5ccc6[nH]ccc6c5)nc43)CC2)c1,0.992 ± 0.17,0.9595 ± 0.005,0.858 ± 0.052,1.19 ± 0.078,0.532 ± 0.025,0.607 ± 0.042,0.897 ± 0.16,1.16 ± 0.014
O=C(c1ccc(/C=C/c2n[nH]c3ccccc23)cc1)N1CCNCC1,1.16 ± 0.021,1.14 ± 0.071,0.944 ± 0.093,1.09 ± 0.035,1.26 ± 0.6,1.46 ± 0.65,1.45 ± 0.45,1.53 ± 0.2
Nc1ccc(C(=O)Nc2cccc(-c3nc(N4CCOCC4)c4oc5ncccc5c4n3)c2)cn1,0.832 ± 0.044,0.858 ± 0.025,0.819 ± 0.049,1.004 ± 0.0078,0.758 ± 0.033,0.654 ± 0.069,0.591 ± 0.2,0.827 ± 0.4
CN(C[C@@H]1COCCO1)S(=O)(=O)Nc1ccc2ccc3ncc(-c4cnn(C)c4)cc3c(=O)c2c1,0.907 ± 0.053,0.888 ± 0.044,0.926 ± 0.15,0.9835 ± 0.0064,0.96 ± 0.1,1.07 ± 0.035,0.972 ± 0.39,1.02 ± 0.36
CC1(COc2ccc3c(c2)ncn3-c2ccc3cccc(N4CCC(N)CC4)c3n2)COC1,0.975 ± 0.02,1.14 ± 0.11,0.536 ± 0.13,1.02 ± 0.014,1.48 ± 0.25,1.73 ± 0.064,0.288 ± 0.11,1.64 ± 0.014
Cn1cc(-c2ccc3nnc(Sc4ccc5ncccc5c4)n3n2)cn1,0.983 ± 0.016,0.9215 ± 0.0078,1.07 ± 0.05,0.862 ± 0.014,1.12 ± 0.16,1.19 ± 0.042,1.41 ± 0.17,1.02 ± 0.052
COc1cc2nccc(Oc3ccc(NC(=O)NC4CC4)c(Cl)c3)c2cc1C(N)=O [E7080 (Lenvatinib)],1.07 ± 0.085,0.932 ± 0.069,1.06 ± 0.11,0.966 ± 0.062,1.44 ± 0.078,1.2 ± 0.05,1.31 ± 0.3,0.927 ± 0.34
Cc1cn(-c2cc(NC(=O)c3ccc(C)c(Nc4nccc(-c5cccnc5)n4)c3)cc(C(F)(F)F)c2)cn1 [Nilotinib (AMN-107)],0.808 ± 0.028,0.935 ± 0.041,0.9715 ± 0.005,0.973 ± 0.053,0.873 ± 0.054,0.708 ± 0.12,0.894 ± 0.028,1.04 ± 0.028
CN(C)c1ccc(-c2nc3ncc(Cl)c(N4CCN(CC(=O)Nc5nccs5)CC4)c3[nH]2)cc1,1.1 ± 0.05,1.04 ± 0.021,1.14 ± 0.028,0.96 ± 0.057,1.1 ± 0.3,1.1 ± 0.31,1.26 ± 0.17,1.16 ± 0.064
OCCn1cc(-c2ccc3c(c2)CC/C3=N\O)c(-c2ccncc2)n1,1.05 ± 0.15,0.992 ± 0.11,0.979 ± 0.059,1.145 ± 0.0071,1.5 ± 0.53,1.45 ± 0.085,1.62 ± 0.45,1.7 ± 0.092
Cc1cc(Nc2cc(N3CCN(C)CC3)nc(/C=C/c3ccccc3)n2)n[nH]1,0.88 ± 0.03,0.942 ± 0.061,0.678 ± 0.019,0.9085 ± 0.0035,1.06 ± 0.11,1.01 ± 0.21,1.23 ± 0.33,0.687 ± 0.28
COc1cc2c(Oc3ccc4[nH]c(C)cc4c3F)ncnc2cc1OCCCN1CCCC1 [Cediranib (AZD2171)],0.659 ± 0.18,0.769 ± 0.054,0.658 ± 0.02,0.893 ± 0.067,0.968 ± 0.51,0.801 ± 0.32,0.354 ± 0.15,0.699 ± 0.12
CCc1cc2c(cc1N1CCC(N3CCOCC3)CC1)C(C)(C)c1[nH]c3cc(C#N)ccc3c1C2=O,1.05 ± 0.071,0.995 ± 0.064,1.18 ± 0.26,0.853 ± 0.033,1.08 ± 0.078,1.05 ± 0.12,1.01 ± 0.17,0.638 ± 0.31
CC(C)(O)CC(=O)NCCn1ccc2ncnc(Nc3ccc(Oc4cccc(C(F)(F)F)c4)c(Cl)c3)c21,1.04 ± 0.16,1.03 ± 0.089,1.17 ± 0.14,0.959 ± 0.058,1.16 ± 0.15,1.07 ± 0.18,0.902 ± 0.27,0.879 ± 0.5
CN(C)Cc1cccc(N/C(=C2\C(=O)Nc3cc(C(N)=O)ccc32)c2ccccc2)c1,1.15 ± 0.13,1.09 ± 0.057,1.09 ± 0.028,1.085 ± 0.0071,0.977 ± 0.23,0.982 ± 0.12,1.05 ± 0.095,1.14 ± 0.035
C=CC(=O)Nc1cccc(Oc2nc(Nc3ccc(N4CCN(C)CC4)cc3OC)ncc2Cl)c1,1.24 ± 0.014,1.08 ± 0.042,1.14 ± 0.05,0.922 ± 0.064,1.16 ± 0.078,1.05 ± 0.05,0.722 ± 0.55,0.71 ± 0.31
CC(C)n1nc(-c2ccc3oc(N)nc3c2)c2c(N)ncnc21,0.832 ± 0.15,0.916 ± 0.016,0.624 ± 0.1,1.04 ± 0.072,0.341 ± 0.062,0.509 ± 0.071,0.569 ± 0.26,0.704 ± 0.15
O=C(Nc1cccc(Nc2ncc(Br)c(NCCc3cnc[nH]3)n2)c1)N1CCCC1,1.07 ± 0.05,1.02 ± 0.071,0.932 ± 0.016,1.16 ± 0.05,1.74 ± 0.31,1.39 ± 0.38,1.97 ± 0.11,1.33 ± 0.13
CCS(=O)(=O)Nc1ccc2c(c1)/C(=C(/Nc1ccc(CN3CCCCC3)cc1)c1ccccc1)C(=O)N2 [Hesperadin],1.08 ± 0.13,1.14 ± 0.085,0.556 ± 0.2,0.873 ± 0.15,0.765 ± 0.36,0.902 ± 0.11,0.492 ± 0.031,0.557 ± 0.16
C[C@@H](Oc1cc(-n2cnc3ccc(CN4CCN(C)CC4)cc32)sc1C(N)=O)c1ccccc1C(F)(F)F,0.905 ± 0.036,0.934 ± 0.033,0.782 ± 0.0057,1.05 ± 0.057,0.726 ± 0.15,0.565 ± 0.17,0.335 ± 0.045,0.941 ± 0.11
